Pf growth 48h – inhibits P. falciparum growth in the first generation, 48 h; P. falciparum luciferase growth in erythrocytes, 48 h; Potency, µM (doses to about 28.7 µM), without a hit: top-dose activity change, negative = inhibition, usual class: inhibitors; 5.9% of 310,000 active; note: potency is the fitted concentration of half-maximal effect; % is set by controls: 0 for no effect and ±100 for the full control effect
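Luciferase-expressing parasites in RBCs, 2% Hct / 0.1% parasitemia final; RPMI 1640 + 0.5% Albumax; 37 C, 5% CO2, one generation; luminescence read-out, lower signal = inhibition.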
Pf growth 96h – inhibits malaria parasite growth, 96 h | P. falciparum luciferase reporter growth, 96 h | Potency, µM (highest dose often 28.7 µM), without a hit: top-dose activity change, negative = inhibition, actives largely listed as inhibitors | 6.9% of 320,000 active | AID 504834; note: potency is the fitted concentration of half-maximal effect; % is set by controls: 0 for no effect and ±100 for the full control effect
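Cell-based qHTS: luciferase-tagged P. falciparum in erythrocytes (2% hematocrit, 0.05% parasitemia final) incubated with compounds for 96 hours, 37 C, 5% CO2; luciferase detection reagent then added and luminescence measured.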
CHX counter – counter-screen hit for Shiga toxin inhibitors, cycloheximide; cell reporter, cycloheximide protein synthesis inhibition counterscreen; max response, %; 12% of 300,000 active; in the data active = max response mostly above about 13%, no sharp cut-off; inactive = mostly below about 14%; note: read at 38.3 µM for the half of the compounds with a filed dose; 0% is about no effect
NS1 function inh – inhibitors of influenza NS1 protein function; Potency, µM (top dose mostly 46.1 µM), inactives show top-dose activity, positive = more growth; 0.4% of 270,000 active; calls by dose curve; note: potency is the fitted concentration of half-maximal effect; actives are rising curves; nearly all actives have a fitted effect of over 50% in size
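A cell-based growth assay was used: compounds that relieve NS1-induced slow growth of budding yeast raise OD600. Assay medium was yeast nitrogen base with ammonium sulphate and -URA supplement, pH 6.0, with 2% galactose.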
Shiga inhibitor – inhibitors of Shiga toxin in Vero cells; 9.2% of 290,000 active; Vero cells, Shiga toxin protein synthesis inhibition reporter; inhibition, % at 38.7 µM; in the data active = inhibition mostly above about 28%, no sharp cut-off; inactive = mostly below about 43%; note: 0% is about no effect
* marks the source's active call; other numbers are inactive results; ? = inconclusive; · = not tested or not shown; [ ] = another dose, or the depositor's remark. Hits are enriched below; roughly 21% of the tested compounds scored in any of these assays. Unless noted, calls come from the whole dose curve; as a rule, active = well fitted inhibition curve with a large enough effect; inconclusive = small, poorly fitted or top-dose-only effect, or another doubt; inactive = no such curve, though single readings can be large or run the other way.

SMILES	Pf growth 48h	Pf growth 96h	CHX counter	NS1 function inh	Shiga inhibitor
O=C(N/C(=C/c1cccs1)C(=O)N1CCOCC1)c1cccs1	-2%	9.3µM*	-3	4%	-12
COc1ccc(/C=N/NC(=O)c2ccncc2)cc1COc1ccc(NC(C)=O)cc1	15%	6%	2	-8%	-6
O=C(Nc1nccs1)C1CCCCN1S(=O)(=O)c1ccccc1 (centres undefined)	-16%	?	2	0%	5
C/C(=N\Nc1ccc(Cl)c(C(=O)O)c1)c1ccc(N2CCOCC2)cc1	38%	2%	118*	6%	156*
O=C(CSc1nc2ccccc2c(=O)n1-c1ccccc1)N/N=C/C=C/c1ccccc1[N+](=O)[O-]	9.3µM*	?	15	·	0
COC(=O)c1cccc(NC(=O)/C=C/c2ccc3c(c2)OCO3)c1	243%	6%	43*	-7%	21*
COc1ccc(C(=O)NCCCNC(=O)c2cccnc2)cc1Br	-6%	?	7	4%	-2
CC(C)C(=O)Nc1ccc(-c2nc3ncccc3o2)cc1	166%	?	29*	-18%	41*
Cn1c(=O)c2sccc2n2c(CCCC(=O)NCCc3ccccc3)nnc12	?	?	9	-1%	-14
Cc1ccccc1C(=O)N1CCc2ccccc2C1	-65%	-29%	19*	-94%	43
Cc1c(C)n(C(=O)CN2CCC(C)CC2)c2ccccc12	32%	46%	1	3%	-11
CCCN1Cc2cccc(C(=O)Nc3ccc4c(c3)OCO4)c2C1=O	-22%	36%	-2	-23%	-7
COC1=C(OC)C(=O)C(C/C=C(\C)CC/C=C(\C)CC/C=C(\C)CC/C=C(\C)CC/C=C(\C)CC/C=C(\C)CC/C=C(\C)CC/C=C(\C)CC/C=C(\C)CCC=C(C)C)=C(C)C1=O	-6%	-2%	-5	·	-5
CCCn1c(SCC(=O)N2CCOCC2)nnc1-c1ccncc1	19%	13%	-5	3%	-8
COc1ccc2nc3sc(C(=O)N4CCN(C)CC4)cc3cc2c1	19%	1%	15*	3%	20
CCOC(=O)c1[nH]c2ccc(OCC)cc2c1NC(=O)CN1CCN(c2ccccn2)CC1	7.4µM*	4.7µM*	-2	-64%	-21
CCOCc1c(C(=O)OCC(=O)/C(C#N)=C(\C)N)oc2ccccc12	14%	13%	1	·	36
Cc1ccccc1C(=O)NCC(=O)OCCCOC(=O)CNC(=O)c1ccccc1C	18%	39%	·	·	·
CCN(C(=O)COC(=O)CCS(=O)(=O)c1ccc(C)cc1)C1CCS(=O)(=O)C1 (centres undefined)	-4%	12%	-4	-6%	22
CC(=O)c1cccc(NC(=O)c2ccc3c(c2)CCN3S(=O)(=O)c2ccccc2)c1	?	12µM*	24*	11%	42
COC(=O)c1ccc(Nc2nnc(-c3ccc(C)c(S(=O)(=O)NCC4CCCO4)c3)c3ccccc23)cc1 (centres undefined)	7.4µM*	?	-1	-46%	-2
CCCCC[C@H](O)/C=C/[C@@H]1[C@H]2C/C(=C/CCCC(=O)O)O[C@H]2C[C@H]1O	-4%	27%	·	·	·
CN(C)c1ccc(N=Nc2ccccc2C(=O)OCC(=O)N2CCCCCC2)cc1	-2%	0%	28*	-19%	56*
CN(C)CCCOC(=O)c1sc2ccccc2c1Cl	20%	90%	39*	1%	59*
CN(C)CCCOc1c2ccccc2n(Cc2ccccc2)[n+]1[O-]	·	·	-3	·	-12
SMILES	Pf growth 48h	Pf growth 96h	CHX counter	NS1 function inh	Shiga inhibitor
O=C(Nc1cnccn1)c1csc2ccccc12	79%	1%[5.75 µM]	27*	-59%	111*
C#Cc1ccc([C@@H]2C=C(C(=O)N3CCOCC3)O[C@H](OCCCCO)C2)cc1	?	?	-1	2%	-5
COc1ccc(C/C(=N\OC(C)=O)c2ccc(OC)cc2)cc1	14%	-27%	18*	-40%	23
CCOc1ccc(NS(=O)(=O)c2ccc3ncsc3c2)cc1	-5%	3.7µM*	1	-6%	-4
CCN(CC)S(=O)(=O)c1ccc(OC)c(NC(=S)Nc2cccc(C)c2)c1	-15%	39%	1	22%	28
COc1ccc(/C=N/N2CCN(C3c4ccccc4-c4ccccc43)CC2)cc1O	-20%	?	9	18%	-2
COc1ccc(OCCC(=O)N2CCCCC2)cc1	127%	·	27*	4%	35*
COc1cc(-c2csc(C)n2)ccc1O	-1%	·	2	-9%	5
OCCC1CN(Cc2cccn2-c2cccnc2)CCN1Cc1ccccc1 (centres undefined)	-9%	?	-2	0%	0
CCN(CCO)C[C@H]1CCC[C@H]2CCCC[C@@H]21	·	·	·	-1%	·
CCCCCCSc1cc(-c2nc3ccc(Cl)cn3c2NC2CCCCC2)ccc1OC	-21%	?	·	·	·
Cc1cccc(C(=O)O/N=C/c2ccc(Br)cc2)c1	36%	-4%	44*	·	88*
O=c1c2ccccc2nnn1Cc1ccc2ccccc2c1	7%	39%	25*	-1%	38
COc1ccc(NC(=O)c2cccc(N3C(=O)c4cccc([N+](=O)[O-])c4C3=O)c2)cc1	17%	25%	24*	2%	26
CC1(C)Cc2nc3sc4c(N(CCO)CCO)ncnc4c3cc2CO1	6%	-9%	21*	6%	29
O=C1CCc2cc(S(=O)(=O)NCCc3ccc(Cl)cc3)cc3c2N1CC3	14%	27%	·	·	·
CC(=O)c1ccc(NC(=S)NC(=O)/C=C/c2ccc(F)cc2)cc1	1%	?	20*	7%	26
CCC1(c2ccccc2)NC(=O)N(CC(=O)N(C)CC(=O)Nc2ccc(F)c(F)c2F)C1=O (centres undefined)	21%	?	·	·	·
Cc1ccsc1CN(C)C(=O)C1CCC(=O)N(CCc2cccc(F)c2)C1 (centres undefined)	7%	-1%	36*	-5%	53*
Cc1[nH]nc(Nc2ccc(C(C)C)cc2)c1[N+](=O)[O-]	27%	19%	57*	-6%	55*
O=C(C1=C(O)C(=O)N(CCN2CCOCC2)C1c1ccccc1)c1cccs1 (centres undefined)	·	·	·	-16%	·
Cc1ccc(C(=O)n2ncn(C)c2=S)cc1	0%	11%	-4	0%	10
COc1ccc(-c2cn(CCc3c[nH]c4ccccc34)nn2)cc1	12%	9.3µM*	7.4*	3%	20
O=c1c2ccccc2nnn1CSc1nnnn1-c1ccc(O)cc1	39%	47%	32*	·	67*
COC(=O)c1cc(S(=O)(=O)NCCCN2CCCC2=O)cn1C	21%	2%	-2	-11%	-8
CCN1CCN(c2ccc(S(=O)(=O)N3CCCCC3)cc2NC(=O)/C=C/c2ccc(OC)c(OC)c2)CC1	6.6µM*	6.6µM*	·	·	·
COc1cc(O)c(/C=N/NC(=O)c2ccncc2)c(OC)c1[N+](=O)[O-]	3%	?	5	·	19
